Laboratory results reported in the supplement of paper PMC12350171.
Counter-ions that a name gives are not always drawn.

Legend:
Settings in all cases: 20 µM
[1] = system: Salmonella enterica typhimurium; test: growth AUC normalised to DMSO control (fraction of control); higher = less growth inhibition, active = hit call of the paper
Outline: (§1)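 Three biological replicates were carried out, with OD578 read hourly for 24 h. Before inoculation at a starting OD578 of 0.01, pathogens were passaged anaerobically twice; plates were pre-reduced mGAM containing 20 μM compound and 1% DMSO, sealed with breathable membranes, and the Haemophilus parainfluenzae medium carried added hemin and NAD. Area under each growth curve was calculated by the trapezoidal rule up to the exponential-to-stationary transition and normalised to DMSO controls on the same plate.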

Shigella flexneri = test: as above
Outline: as §1

Vibrio cholerae = test: as above
Outline: as §1

[2] = system: Yersinia pseudotuberculosis; test: as above
Outline: as §1

P. vulgatus RND KO = test: growth AUC normalised to DMSO control (median) (fraction of control); higher = less growth inhibition, active = hit call of the paper
Outline: (§2)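 After two overnight anaerobic passages, strains were inoculated at OD578 0.01 into mGAM in 96-well plates containing approved-drug library compounds at 20 μM and 1% DMSO. Growth was followed by reading OD578 hourly for 24 h within an anaerobic incubator. Area under the curve, taken by the trapezoidal rule up to the start of stationary phase, was normalised to same-plate vehicle wells, and the median of three biological replicates is listed.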

P. vulgatus WT = test: as above
Outline: as §2

[3] = system: S. enterica typhimurium WT; test: as above
Outline: as §2

[4] = system: S. enterica typhimurium tolC KO; test: as above
Outline: as §2

Measured: growth AUC normalised to DMSO control
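Throughout, for growth AUC normalised to DMSO control (median): active when median AUC fell below 0.1.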

CNNCc1ccc(C(=O)NC(C)C)cc1 [Procarbazine hydrochloride]
inactive: [1] 1 | Shigella flexneri 1.02 | Vibrio cholerae 1 | [2] 0.992 | P. vulgatus RND KO 1.06 | P. vulgatus WT 1.05 | [3] 1.01 | [4] 1

CN1CCCC(n2nc(Cc3ccc(Cl)cc3)c3ccccc3c2=O)CC1 (stereo not drawn) [Azelastine hydrochloride]
inactive: [1] 1.01 | Shigella flexneri 0.989 | Vibrio cholerae 0.932 | [2] 0.969 | P. vulgatus RND KO 1.01 | P. vulgatus WT 1 | [3] 1 | [4] 0.935

NC[C@@H]1O[C@@H](O[C@H]2[C@H](O)[C@@H](O[C@H]3O[C@H](CO)[C@@H](O)[C@H](N)[C@H]3O)[C@H](N)C[C@@H]2N)[C@@H](O)[C@H](O)[C@H]1O [Kanamycin A sulfate]
inactive: [1] 1.01 | Shigella flexneri 1.03 | Vibrio cholerae 1.05 | [2] 1 | P. vulgatus RND KO 1.01 | P. vulgatus WT 0.992 | [3] 1.01 | [4] 1.01

NC1CCN(c2nc3c(cc2F)c(=O)c(C(=O)O)cn3-c2ccc(F)cc2F)C1 (stereo not drawn) [Tosufloxacin hydrochloride]
active: [1] 0.00626 | Shigella flexneri 0.0173 | Vibrio cholerae 0.0443 | [2] 0.0355 | P. vulgatus RND KO 0.0157 | P. vulgatus WT 0.012 | [3] 0.00524 | [4] 0.00501

CC(=O)c1ccc(S(=O)(=O)NC(=O)NC2CCCCC2)cc1 [Acetohexamide]
inactive: [1] 1 | Shigella flexneri 0.998 | Vibrio cholerae 0.984 | [2] 0.989 | P. vulgatus RND KO 0.949 | P. vulgatus WT 1 | [3] 0.996 | [4] 0.994

CC(=O)OCC(=O)[C@@]12N=C(C)O[C@@H]1C[C@H]1[C@@H]3CCC4=CC(=O)C=C[C@]4(C)[C@H]3[C@@H](O)C[C@@]12C [Deflazacort]
inactive: [1] 0.977 | Shigella flexneri 0.992 | Vibrio cholerae 1 | [2] 0.999 | P. vulgatus RND KO 0.999 | P. vulgatus WT 1.01 | [3] 0.994 | [4] 0.987

C[C@H](CCC(=O)O)[C@H]1CC[C@H]2[C@@H]3[C@H](O)C[C@@H]4C[C@H](O)CC[C@]4(C)[C@H]3CC[C@]12C [Chenodiol]
inactive: [1] 0.991 | Shigella flexneri 0.96 | Vibrio cholerae 0.988 | [2] 1.01 | P. vulgatus RND KO 0.922 | P. vulgatus WT 0.94 | [3] 0.998 | [4] 1.01

CN(CCOc1ccc(CC2SC(=O)NC2=O)cc1)c1ccccn1 (stereo not drawn) [Rosiglitazone hydrochloride]
inactive: [1] 1.02 | Shigella flexneri 1.08 | Vibrio cholerae 1.01 | [2] 0.975 | P. vulgatus RND KO 1.06 | P. vulgatus WT 1.04 | [3] 1.02 | [4] 0.993

CC(COc1ccccc1)N(CCCl)Cc1ccccc1 (stereo not drawn) [Phenoxybenzamine hydrochloride]
inactive: [1] 1.01 | Shigella flexneri 1.01 | Vibrio cholerae 1.01 | [2] 1.03 | P. vulgatus RND KO 1.02 | P. vulgatus WT 1.03 | [3] 1 | [4] 0.99

CC(=O)N1CCN(c2ccc(OCC3COC(Cn4ccnc4)(c4ccc(Cl)cc4Cl)O3)cc2)CC1 (stereo not drawn) [Ketoconazole]
inactive: [1] 1.01 | Shigella flexneri 0.998 | Vibrio cholerae 0.988 | [2] 0.984 | P. vulgatus RND KO 0.955 | P. vulgatus WT 0.972 | [3] 0.998 | [4] 0.884

O=C1c2ccccc2S(=O)(=O)N1CCCCN1CCN(c2ncccn2)CC1 [Ipsapirone]
inactive: [1] 0.991 | Shigella flexneri 0.99 | Vibrio cholerae 0.957 | [2] 0.998 | P. vulgatus RND KO 1 | P. vulgatus WT 1.01 | [3] 0.989 | [4] 1.01

C[C@]1(Cn2ccnn2)[C@H](C(=O)O)N2C(=O)C[C@H]2S1(=O)=O [Tazobactam]
inactive: [1] 0.986 | Shigella flexneri 0.976 | Vibrio cholerae 0.972 | [2] 0.99 | P. vulgatus WT 0.57 | [3] 0.99 | [4] 1

CN1C(C(=O)Nc2ccccn2)=C(O)c2sccc2S1(=O)=O [Tenoxicam]
inactive: Shigella flexneri 0.94 | [2] 0.993 | P. vulgatus RND KO 0.97 | P. vulgatus WT 0.969 | [3] 1 | [4] 0.956
active: Vibrio cholerae 0.791

N[C@@H](Cc1ccc(O)c(O)c1)C(=O)O [Levodopa]
inactive: Shigella flexneri 1 | Vibrio cholerae 0.991 | [2] 0.99 | P. vulgatus RND KO 1.01 | P. vulgatus WT 0.996 | [3] 0.973 | [4] 0.996

CC1(C)S[C@@H]2[C@H](NC(=O)[C@H](N)c3ccccc3)C(=O)N2[C@H]1C(=O)O [Ampicillin trihydrate]
active: [1] 0.00858 | Shigella flexneri 0.0549 | Vibrio cholerae 0.254 | [2] 0.0564 | P. vulgatus WT 0.0887 | [3] 0.0624 | [4] 0.0201

Cc1onc(-c2ccccc2)c1C(=O)N[C@@H]1C(=O)N2[C@@H]1SC(C)(C)[C@@H]2C(=O)O [Oxacillin sodium]
inactive: [1] 0.975 | Shigella flexneri 1.03 | Vibrio cholerae 0.961 | P. vulgatus WT 0.151 | [3] 0.994
active: [2] 0.908 | [4] 0.0924

Clc1ccc(COC(Cn2ccnc2)c2ccc(Cl)cc2Cl)cc1 (stereo not drawn) [Econazole nitrate]
inactive: [1] 0.977 | Shigella flexneri 0.987 | Vibrio cholerae 0.962 | [2] 1.01 | P. vulgatus RND KO 0.899 | P. vulgatus WT 0.902 | [3] 1 | [4] 0.912

CC(=O)[C@H]1CC[C@H]2[C@@H]3CCC4=CC(=O)CC[C@]4(C)[C@H]3CC[C@]12C [Progesterone]
inactive: Shigella flexneri 1.01 | Vibrio cholerae 1 | [2] 1 | P. vulgatus WT 0.612 | [3] 1.02 | [4] 0.918
active: P. vulgatus RND KO 0.0182

N=C(N)c1ccc(OCCCCCOc2ccc(C(=N)N)cc2)cc1 [Pentamidine isethionate]
inactive: Shigella flexneri 0.984 | Vibrio cholerae 1.02 | [2] 1.02 | P. vulgatus RND KO 0.591 | P. vulgatus WT 0.749 | [3] 0.999 | [4] 0.985

Cc1ccc(/C(=C\CN2CCCC2)c2ccccn2)cc1 [Triprolidine hydrochloride]
inactive: Shigella flexneri 0.97 | Vibrio cholerae 0.967 | [2] 0.992 | P. vulgatus RND KO 1 | P. vulgatus WT 0.99 | [3] 1 | [4] 0.978

COc1ccccc1N1CCN(CCCCNC(=O)c2ccc3ccccc3c2)CC1
active: Vibrio cholerae 0.0446
inactive: [1] 1.01 | Shigella flexneri 1.03 | [2] 0.978 | P. vulgatus RND KO 1.02 | P. vulgatus WT 1.08 | [3] 0.985 | [4] 0.753

O=C(O)c1cc(/N=N/c2ccc(S(=O)(=O)Nc3ccccn3)cc2)ccc1O [Sulfasalazine]
inactive: Shigella flexneri 1.01 | Vibrio cholerae 1.01 | [2] 0.99 | P. vulgatus RND KO 1 | P. vulgatus WT 1.02 | [3] 1.01 | [4] 1.01

Cc1cc(N)c2ccccc2[n+]1CCCCCCCCCC[n+]1c(C)cc(N)c2ccccc21 [Dequalinium dichloride]
inactive: [1] 0.989 | Shigella flexneri 0.939 | Vibrio cholerae 0.96 | [4] 0.503
active: [2] 0.932 | P. vulgatus RND KO 0.0354 | P. vulgatus WT 0.0484

C[C@@H](O[C@H]1OCCN(Cc2n[nH]c(=O)[nH]2)[C@H]1c1ccc(F)cc1)c1cc(C(F)(F)F)cc(C(F)(F)F)c1 [Aprepitant]
active: P. vulgatus RND KO 0.0129 | P. vulgatus WT 0.0137
inactive: [1] 0.993 | Shigella flexneri 0.978 | Vibrio cholerae 0.985 | [2] 0.976 | [3] 0.994 | [4] 0.997

CCOC(=O)OC(C)OC(=O)[C@@H]1N2C(=O)[C@@H](NC(=O)[C@H](N)c3ccccc3)[C@H]2SC1(C)C (stereo partly drawn) [Bacampicillin hydrochloride]
inactive: Vibrio cholerae 1 | [3] 0.154
active: [1] 0.00881 | Shigella flexneri 0.0323 | [2] 0.277 | [4] 0.0179

CCOc1ccc2ccccc2c1C(=O)N[C@@H]1C(=O)N2[C@@H]1SC(C)(C)[C@@H]2C(=O)O [Nafcillin sodium salt monohydrate]
inactive: [1] 0.981 | Shigella flexneri 0.973 | Vibrio cholerae 0.96 | [2] 0.967 | [3] 1

O=c1[nH]c(=O)n([C@H]2C[C@H](O)[C@@H](CO)O2)cc1C(F)(F)F [Trifluridine]
inactive: Shigella flexneri 1.01 | Vibrio cholerae 1.05 | [2] 0.997 | P. vulgatus RND KO 0.13 | P. vulgatus WT 0.123 | [3] 0.964 | [4] 0.958

Nc1nc2ccc(OC(F)(F)F)cc2s1 [Riluzole hydrochloride]
inactive: [1] 1.01 | Shigella flexneri 0.993 | Vibrio cholerae 0.937 | [2] 0.984 | P. vulgatus RND KO 0.999 | [3] 0.979 | [4] 0.976

C[C@@H](O)[C@H]1C(=O)N2C(C(=O)O)=C(SCCNC=N)C[C@H]12 [Imipenem]
inactive: [1] 1.02 | Vibrio cholerae 1 | [2] 0.967 | [3] 1 | [4] 0.996
active: Shigella flexneri 0.63
